AMA1-RON2 inh = AMA1-RON2 (P. falciparum) interaction inhibition. AID 720542. Potency, µM (highest dose often 58.2 µM), hits mostly inhibitors. AlphaScreen AMA1-biotinylated RON2 peptide binding. actives 0.2% (n = 360,000); note: nearly all actives have a fitted effect of over 45% in size
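AMA1 (3D7) with his tag at 25 nM final met compounds first, then biotinylated RON2 peptide at 25 nM; detection used donor plus acceptor beads, 10 µg/mL apiece, read by AlphaScreen after 30 min at room temperature.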
Pf growth 48h = P. falciparum growth inhibition at 48 hours (one generation) | Potency, µM (top dose mostly 28.7 µM), actives largely listed as inhibitors | P. falciparum luciferase growth in erythrocytes, 48 h | actives 5.9% (n = 310,000) | AID 504832
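Erythrocytes infected with P. falciparum carrying an integrated firefly luciferase reporter (2% hematocrit, 0.1% parasitemia final) were exposed to compounds in RPMI 1640 with 0.5% Albumax at 37 C, 5% CO2. Growth inhibition was scored as reduced luminescence.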
SARS PLP yeast = inhibitors of SARS-CoV papain-like protease in yeast; S. cerevisiae expressing SARS-CoV PLpro, growth rescue; Potency, µM (highest dose often 32.9 µM), usual class: activators; actives 0.19% (n = 330,000); AID 485353; calls by dose curve; note: nearly all actives have a fitted effect of over 55% in size
Shiga inhibitor = inhibitors of Shiga toxin in Vero cells; Vero cells, Shiga toxin protein synthesis inhibition reporter; inhibition, % at 38.7 µM; actives 9.2% (n = 290,000); in the data active = inhibition mostly above about 28%, no sharp cut-off; inactive = mostly below about 43%
CHX counter = affects cycloheximide protein synthesis inhibition readout, counter-screen | cell reporter, cycloheximide protein synthesis inhibition counterscreen | max response, % | actives 12% (n = 300,000); in the data active = max response mostly above about 13%, no sharp cut-off; inactive = mostly below about 14%; note: read at 38.3 µM for the half of the compounds with a filed dose
Pf growth 96h = P. falciparum growth inhibition at 96 hours | Potency, µM (titrated, usually from 28.7 µM), most hits filed as inhibitors | AID 504834 | actives 6.9% (n = 320,000) | P. falciparum luciferase reporter growth, 96 h
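Two parasite generations (96 h, 37 C, 5% CO2) of compound exposure in infected erythrocytes (0.05% parasitemia, 2% hematocrit). Luciferase-reporter P. falciparum; decreased luminescence indicates inhibited growth, aimed at apicoplast-acting delayed death.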
Each line names hits and unclear results; the compound was inactive in the other large screens. Hits are enriched below; roughly 19% of the tested compounds scored in any of these assays. Unless noted, calls come from the whole dose curve; as a rule, active = well fitted curve in the direction sought with a large enough effect; inconclusive = small, poorly fitted or top-dose-only effect, or another doubt; inactive = no such curve, though single readings can be large; an effect the other way counts as inactive or inconclusive.

CN1/C(=C\C(=O)C[n+]2ccc3ccccc3c2)C(C)(C)c2ccccc21	Pf growth 48h inconclusive, Pf growth 96h 1µM
N/C(=N\OC(=O)COc1cc(Cl)c(Cl)cc1Cl)c1ccncc1	none
Cc1ccc(NCc2cccnc2)cc1	none (no result: Pf growth 48h)
CCCNC(=O)C1(CC2CC(c3ccccc3)=NO2)CCN(C(=O)OC(C)(C)C)CC1 (stereo not drawn)	none (no result: Pf growth 48h, SARS PLP yeast, Shiga inhibitor, CHX counter, Pf growth 96h)
CCCS(=O)(=O)N1CCCC(C(=O)Oc2ccc(Cl)cc2)C1 (stereo not drawn)	Pf growth 96h inconclusive
CC(=O)N1CCC(C(=O)Nc2ccc3c(c2)CCC3)CC1	Pf growth 96h inconclusive
COc1ccc(C2=NN(C(=O)c3ccccc3)C(c3cccc([N+](=O)[O-])c3)C2)cc1 (stereo not drawn)	AMA1-RON2 inh inconclusive, Pf growth 48h inconclusive, Pf growth 96h inconclusive
Cc1ccc(/C=N/NC(=O)c2cccs2)o1	Shiga inhibitor 161.7, CHX counter 40.5
CCc1ccc(NC(=O)CCc2ccc(CC)o2)cc1	CHX counter 14, Pf growth 96h inconclusive (no result: Shiga inhibitor)
CC1=C(CC(=O)c2ccc(Cl)cc2)C(=O)c2ccccc2C1=O	AMA1-RON2 inh 12µM, Pf growth 48h 0.17µM, Shiga inhibitor 61, CHX counter 27, Pf growth 96h inconclusive
CCCN1CCN(C(=O)c2ccc(S(=O)(=O)N(C)c3ccccc3OC)cc2)CC1	none (no result: Pf growth 48h, SARS PLP yeast, Shiga inhibitor, CHX counter, Pf growth 96h)
CCOC(=O)CC1(C)NC(=O)c2c(C)sc(C(=O)OCC)c2N1 (stereo not drawn)	none
O=C(COC(=O)C1CCC(=O)N1)Nc1cccc([N+](=O)[O-])c1 (stereo not drawn)	none (no result: Pf growth 48h, Shiga inhibitor, CHX counter, Pf growth 96h)
Cc1cccc(C(=O)OCC(=O)NC(C)CCc2ccccc2)c1O (stereo not drawn)	none
CC(O)C(NS(=O)(=O)c1ccc2ccccc2c1)C(=O)OCC(=O)Nc1ccccc1OC(F)F (stereo not drawn)	none (no result: Pf growth 48h, SARS PLP yeast, Shiga inhibitor, CHX counter, Pf growth 96h)
CC(C)c1ccc(NC(=O)C2CC2c2ccccc2)cc1 (stereo not drawn)	CHX counter 18, Pf growth 96h inconclusive
CN1CCc2c(sc(NC(=O)c3ccc([N+](=O)[O-])o3)c2C(N)=O)C1	Pf growth 48h inconclusive, Shiga inhibitor 25.5, CHX counter 27.4, Pf growth 96h inconclusive
C[C@@H](CO)NC(=O)c1ccc2c3n(nc2c1)-c1ccccc1CO3	CHX counter 17.1
Cc1ccc(-c2cc(C(=O)NCC3CCCO3)no2)cc1 (stereo not drawn)	Shiga inhibitor 49, CHX counter 48
Cc1ccc(C(=O)Nc2ccc3ccccc3c2)cc1	Pf growth 96h inconclusive
CC(=O)c1cccc(S(=O)(=O)NCC(C)(C)N2CCOCC2)c1	none
Cc1cccc(OCC(=O)NCc2ccccc2)c1	Pf growth 96h 9.3µM
Cc1cc(/C=N/Nc2nc(N)ncc2[N+](=O)[O-])c(C)n1-c1cccc(C(F)(F)F)c1	Shiga inhibitor 61.7, CHX counter 26.2 (no result: AMA1-RON2 inh)
O=[N+]([O-])c1cc2cccnc2c2ncccc12	Pf growth 48h 4.7µM, Pf growth 96h 9.3µM
CCOC(=O)c1ccc(Cn2cnc3ccccc3c2=O)cc1	Pf growth 96h 13µM
CC(C)N(C(=O)CN1C(=O)C(=O)c2ccccc21)c1ccccc1	none
COc1ccc(CCNC(=O)CN2C(=O)NC3(CCCCC3)C2=O)cc1	none (no result: Pf growth 48h, Shiga inhibitor, CHX counter, Pf growth 96h)
COCCN1C[C@@H](CO)O[C@@H](n2cnc3c(NCc4ccco4)ncnc32)C1	none (no result: Pf growth 48h, SARS PLP yeast, Shiga inhibitor, CHX counter, Pf growth 96h)
O=C(CC1CCCCC1)NC1CCCC1	CHX counter 19 (no result: Pf growth 96h)
CCOC(=O)CSc1ccc(C(=O)N2CCC3(CC2)OCCO3)cc1[N+](=O)[O-]	Pf growth 48h inconclusive, Pf growth 96h 7.4µM
CCc1nc(NCCCn2ccnc2)c2oc3ccccc3c2n1	Pf growth 48h inconclusive, Pf growth 96h 13µM
CNc1ccc2nc3ccccc3[n+](C)c2c1	AMA1-RON2 inh inconclusive, Pf growth 48h 0.17µM, Shiga inhibitor 67, CHX counter 35, Pf growth 96h 0.17µM
O=C(Nc1ccc2c(c1)OCCO2)c1cc(-c2ccccc2)nc2ccccc12	Pf growth 48h inconclusive, Pf growth 96h inconclusive

Bioassay records: PubChem, National Center for Advancing Translational Sciences (NCATS)
